Screening results from PubChem.
POLH inh: blocks human DNA polymerase eta activity; Q9Y253; recombinant Pol eta, fluorescent DNA replication assay; Potency, µM (top dose mostly 114 µM), for the others: at the top dose activity change, negative = inhibition, most hits filed as inhibitors; hit rate 1.2% among 390,000; AID 588591; note: potency is the fitted concentration of half-maximal effect; % is set by controls: 0 for no effect and ±100 for the full control effect
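Fluorescent replication assay: 50 nM final substrate added after a 15 min room-temperature compound preincubation with 10 nM enzyme. Signal taken at 0 min and again at 10 min.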
POLI inh: DNA polymerase iota (human) inhibition | Q9UNA4 | Pol iota fluorescent replication assay, 10 min | Potency, µM (top dose mostly 115 µM), inactives show top-dose activity, negative = inhibition, usual class: inhibitors | hit rate 1% among 390,000; note: potency is the fitted concentration of half-maximal effect
Target sequence (Q9UNA4 whole entry, looked up): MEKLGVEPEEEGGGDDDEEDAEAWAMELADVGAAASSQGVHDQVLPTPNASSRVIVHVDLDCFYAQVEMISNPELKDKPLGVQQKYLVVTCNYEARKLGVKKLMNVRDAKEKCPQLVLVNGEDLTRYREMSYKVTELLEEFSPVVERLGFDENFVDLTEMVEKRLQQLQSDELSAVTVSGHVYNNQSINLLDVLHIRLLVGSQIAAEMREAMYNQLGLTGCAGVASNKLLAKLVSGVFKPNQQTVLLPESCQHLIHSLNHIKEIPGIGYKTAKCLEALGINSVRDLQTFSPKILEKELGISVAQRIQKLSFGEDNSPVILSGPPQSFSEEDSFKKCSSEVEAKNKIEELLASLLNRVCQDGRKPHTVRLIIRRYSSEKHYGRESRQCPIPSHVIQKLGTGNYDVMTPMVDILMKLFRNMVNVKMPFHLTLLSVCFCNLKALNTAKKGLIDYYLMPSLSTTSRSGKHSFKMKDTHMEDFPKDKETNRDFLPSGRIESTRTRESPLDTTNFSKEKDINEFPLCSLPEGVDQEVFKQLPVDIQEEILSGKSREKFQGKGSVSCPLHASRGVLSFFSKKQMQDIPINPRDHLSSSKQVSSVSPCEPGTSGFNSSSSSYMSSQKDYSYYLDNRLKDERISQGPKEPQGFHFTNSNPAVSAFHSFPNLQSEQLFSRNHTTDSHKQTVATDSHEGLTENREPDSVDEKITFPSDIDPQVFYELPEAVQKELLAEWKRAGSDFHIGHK
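Pol iota at 10 nM preincubated 15 min with compounds at room temperature; reaction started with fluorescent substrate, 50 nM final. Fluorescence read kinetically at 0 and 10 min; buffer-only wells as negative control.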
PI5P4Ka inh: PI5P4K alpha (human) kinase inhibition; P48426; PI5P4Kalpha enzyme, ADP-Glo luminescence, 60 min; stronger effect = lower value; max response, %; hit rate 1.2% among 330,000; AID 652105; active = max response of -50% or lower; inconclusive = between -30% and -50%; inactive = -30% or higher; note: value at the top dose of about 77 µM; % is set by controls: 0 for no effect and ±100 for the full control effect
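Human PI5P4Kalpha with substrate in 0.038 M HEPES pH 7.4, 0.28 mM EGTA, 0.1% CHAPS, 5% DMSO; reaction started with 5 microM ATP (final), 60 min at room temperature. ADP formed read by ADP-Glo luminescence.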
WRN helicase inh: blocks human WRN helicase; Q14191; Potency, µM (series often up to 114 µM), without a hit: at the highest dose activity change, negative = inhibition, actives largely listed as inhibitors; hit rate 0.46% among 360,000; WRN helicase unwinding, fluorescent forked duplex, kinetic; note: potency is the fitted concentration of half-maximal effect; % is set by controls: 0 for no effect and ±100 for the full control effect; nearly all actives have a fitted effect of over 55% in size
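Kinetic fluorescence helicase assay: unwinding of a quenched forked DNA duplex (100 nM final) with 2 mM ATP final raises red fluorescence (525/598 nm). Compounds sat 15 min at room temperature with 20 nM WRN beforehand.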
POLB inh: inhibitors of human DNA polymerase beta; Pol beta primer extension/strand displacement, fluorescence kinetic; Potency, µM (highest dose often 114 µM), for the others: at the top dose activity change, negative = inhibition, hits mostly inhibitors; hit rate 1.3% among 340,000; AID 485314; note: potency is the fitted concentration of half-maximal effect; % is set by controls: 0 for no effect and ±100 for the full control effect
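Curves were derived by four-parameter Hill fits of normalized qHTS data. The kinetic fluorescent primer-extension read was taken at 0 and 10 min after 50 nM substrate, following a 15 min room-temperature preincubation of 10 nM enzyme with compounds.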
Pol kappa inh: inhibitors of human DNA polymerase kappa. Q9UBT6. purified Pol kappa, fluorescent DNA synthesis assay, 10 min. Potency, µM (titrated, usually from 107 µM), inactives show at the top dose activity, negative = inhibition, actives largely listed as inhibitors. hit rate 0.53% among 400,000. AID 588579; note: potency is the fitted concentration of half-maximal effect; % is set by controls: 0 for no effect and ±100 for the full control effect
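Fluorescent qHTS in 1536-well format: enzyme (10 nM) and compound sat 15 min at room temperature before 50 nM substrate (final) was added. Signal taken at 0 and 10 min; no-enzyme buffer wells were negative controls.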
* = called active by the depositor; ? = inconclusive; . = not tested or not shown; [ ] = remark or other dose. In the library only some 2.8% were active in any assay of this set; here they are far more common. Unless noted, calls come from the whole dose curve; as a rule, active = well fitted curve in the direction sought with a large enough effect; inconclusive = small, poorly fitted or top-dose-only effect, or another doubt; inactive = no such curve, though single readings can be large; an effect the other way counts as inactive or inconclusive.

SMILES | POLH inh | POLI inh | PI5P4Ka inh | WRN helicase inh | POLB inh | Pol kappa inh
CCCn1nc(C(=O)NCCc2ccc(S(N)(=O)=O)cc2)c2ccccc2c1=O | -5% | -10%[58.9 µM] | -1 | -9% | 15% | -10%
O=C(NCc1ccco1)c1cc(-c2cccs2)nc2ccccc12 | ? | -2% | 0 | -35% | 5% | -10%
CC(=O)Oc1cc(O)c2c(=O)c(OC(C)=O)c(-c3ccc(OC(C)=O)c(OC(C)=O)c3)oc2c1 | 2.8µM* | 8.9µM* | -98* | ? | . | 7.1µM*
O=C(CC(=O)N/N=C/c1cccs1)NCc1ccccc1 | -21% | 28% | 9 | 2% | 0% | -8%
COc1cccc(NC(=O)CN(C)C(=O)CCc2nc3sc4c(c3c(=O)[nH]2)CCCC4)c1 | 22µM* | 28µM* | ? | ? | 35µM* | -24%
CCOc1ccc(NC(=O)CN2CCCN(Cc3cc(C)ccc3C)S2(=O)=O)cc1 | -11% | 89µM* | . | . | -19% | ?
COc1ccc(-c2n[nH]c(C(F)(F)F)c2-c2cc3ccccc3o2)c(O)c1 | -11% | 79µM* | . | -25% | 0% | -3%
COc1ccc(CN2CCN(Cc3c[nH]c4ccccc34)CC2CCO)c(F)c1 (stereo unspecified) | 0% | 85% | -4 | 1% | 9% | -5%
COc1ccc(/C=C2\COc3ccccc3C2=O)cc1OC | ? | 25µM* | 2 | -12%[11.6 µM] | 7% | -6%
CC(=O)/C(C#N)=C1\NC(=O)C(Cc2cc(Cl)ccc2Cl)S1 (stereo unspecified) | -19% | -1% | -53* | -3% | 10% | -5%
Cc1ccc(-n2nnnc2SCc2nc3sc(C)c(C)c3c(=O)[nH]2)cc1 | 3% | 22% | -1 | -2% | 6% | -1%
Cc1cc(C)c(OCC(=O)NCCCn2nc(C)cc2C)c(C)c1 | 1% | -7% | 4 | -3% | . | 7%
CCN1C(=O)/C(=C/c2c(C)nn(C)c2C)SC1=S | -4% | 0% | . | -15% | -18% | -7%
COc1cc2ccc3c(CCN(C)C)cc(OC)c(OC)c3c2cc1OC | -27% | ? | -6 | 4% | 26% | -20%
COc1cccc(OCc2nnc(SCC(=O)NCc3ccco3)n2CCc2ccccc2)c1 | 14µM* | ? | ? | -19%[57.1 µM] | 22µM* | ?
COc1ccc(/C=C2\SC(=O)N(CCC(=O)Nc3ccc(S(=O)(=O)Nc4nccs4)cc3)C2=O)cc1 | -15% | 68% | -22 | -7% | 50µM* | -5%
O=C(Cn1ncc2c(=O)oc3ccccc3c21)N1CCN(c2ccc(Cl)cc2)CC1 | 5% | -4% | . | . | 10% | -1%
CCCCOc1ccc(S(=O)(=O)Nc2ccc(-c3ccc(N4CCCCC4)nn3)cc2)cc1 | -9% | -24% | . | . | 1% | -7%[60.1 µM]
COc1ccccc1-n1c(C)cc(/C=C2/C(=N)N3C(=NC2=O)SN=C3S(C)(=O)=O)c1C | 79µM* | -6% | -51* | -8% | -12% | -36%
CCNc1nc(NC(C)C)nc(Nn2cnnc2)n1 | -9% | 118% | . | 1% | 35µM* | 10%
CCCCn1c(SCC(=O)NC(=O)NCc2ccco2)nc2cc(S(N)(=O)=O)ccc21 | 79µM* | ? | . | -9%[11.6 µM] | 28µM* | ?
CN(C)C(=O)Nc1cnc2ccccc2c1 | -3% | 1% | -4 | 11% | 21% | 4%
Cc1ccc(-c2cc(C(=O)Nc3ccncc3)c3ccccc3n2)cc1 | -11% | 25% | -3 | -4% | . | 3%
O=C(NCc1ccccc1)c1cccc(Br)n1 | -3% | 79µM* | -4 | -2%[11.6 µM] | 2% | -4%
O=C(CSc1ccc(-c2ccco2)nn1)c1cccc([N+](=O)[O-])c1 | ? | 13µM* | -64* | -32%[57.1 µM] | 28µM* | ?
SMILES | POLH inh | POLI inh | PI5P4Ka inh | WRN helicase inh | POLB inh | Pol kappa inh
O=C(Nc1ccc2oc(-c3cc(Br)ccc3Cl)nc2c1)c1cc2ccccc2o1 | ? | 53% | . | . | 2.8µM* | -3%
COCCCN=C(c1ccco1)n1c(=S)nc(-c2ccco2)n(CCCOC)c1=S | -5% | 20µM* | . | -29% | 35µM* | ?
COc1cc(/C=N/NC(=O)c2cccnc2)ccc1OCC(=O)Nc1ccc(C)cc1 | ? | ? | 1 | -4% | 13µM* | ?
COc1cccc(-c2n[nH]c(=S)n2Cc2ccco2)c1 | 35µM* | ? | ? | 5%[11.6 µM] | ? | -94%
NS(=O)(=O)c1ccc(CCNC(=O)CCC(=O)c2cccs2)cc1 | 89µM* | -19% | ? | 7%[11.6 µM] | . | -18%
COc1ccc2[nH]c(C(=O)N/N=C/c3ccccc3OC)cc2c1 | ? | -13% | -1 | -20% | -7% | -13%
C#CCOCCOCCOCCNc1nc(N2CCN(C(=O)CCCCCCCCCCNC(=O)[C@H](CCCCN)n3cc(CCCC(=O)O)nn3)CC2)nc(N2CCN(C(=O)CCCCCCCCCCNC(=O)[C@@H]([C@H](C)O)n3cc(C)nn3)CC2)n1 | -17% | 31% | -11 | 9% | . | -14%
CS(=O)(=O)c1nc2c(cc1C#N)CCCC2 | -5% | ? | -1 | -18% | -1% | ?
N#C/C(=C(/O)CCl)c1nc(-c2ccccc2)cs1 | 40µM* | ? | -28 | -18% | ? | -15%
Clc1ccc2c(SCC3CO3)c3ccccc3nc2c1 (stereo unspecified) | ? | ? | 2 | ? | . | -9%
O=c1[nH]c(Nc2ccc(F)cc2)cc2ccccc12 | 22µM* | 7.1µM* | . | -11% | -16% | -6%
COc1cc(-c2noc(-c3ccc(N4CCOCC4)c([N+](=O)[O-])c3)n2)cc(OC)c1OC | -16% | 15% | . | . | -2% | -7%
COC(=O)C1=C(C)N=c2s/c(=C/c3ccoc3)c(=O)n2C1c1ccccc1 (stereo unspecified) | -11% | -3% | . | -15% | 50µM* | -4%
Cc1ccc(NC(=S)Nc2cccc(-c3n[nH]c(=S)o3)c2)cc1 | 3% | -21% | -68* | -24% | 5% | -9%
O=C(O)CSc1c2c(nc3cc(C(=O)Nc4cccc(C(F)(F)F)c4)ccc13)CCC2 | 40µM* | ? | ? | -14%[11.6 µM] | ? | ?
